This is a sample that favours compounds with a hit; in the whole collection about 7.2% have one here.
FLuc inh-1 = Firefly luciferase inhibition profiling of diverse chemical library using quantitative high-throughput screening. Luciferin 4-monooxygenase (Photinus pyralis), P08659. purified P. pyralis luciferase, luminescence, biochemical. Potency, µM (top dose mostly 115 µM), most hits filed as inhibitors. 2.5% of 76,000 active; also: % is scaled to controls: 0 for no effect and ±100 for the full control effect; nearly all actives have a fitted effect of over 65% in size
Target sequence (P08659 whole entry, looked up): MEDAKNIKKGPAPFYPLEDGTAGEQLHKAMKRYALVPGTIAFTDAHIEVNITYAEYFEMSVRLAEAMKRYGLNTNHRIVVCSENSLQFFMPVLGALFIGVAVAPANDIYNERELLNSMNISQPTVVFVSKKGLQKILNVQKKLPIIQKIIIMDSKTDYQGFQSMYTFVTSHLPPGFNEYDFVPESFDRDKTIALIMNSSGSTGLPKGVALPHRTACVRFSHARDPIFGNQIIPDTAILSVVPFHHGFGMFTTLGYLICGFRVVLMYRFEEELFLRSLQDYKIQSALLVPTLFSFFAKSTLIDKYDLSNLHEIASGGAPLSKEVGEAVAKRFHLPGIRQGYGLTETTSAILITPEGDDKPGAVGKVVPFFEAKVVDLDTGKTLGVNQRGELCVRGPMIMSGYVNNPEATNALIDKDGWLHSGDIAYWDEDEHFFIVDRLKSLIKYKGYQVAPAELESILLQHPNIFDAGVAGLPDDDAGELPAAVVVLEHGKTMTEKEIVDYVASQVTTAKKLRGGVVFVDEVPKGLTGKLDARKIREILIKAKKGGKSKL
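Cell-free enzyme assay, 10nM P. pyralis luciferase, luciferin and ATP each at 10uM. Inhibition profiled over a 6-point titration, read as luminescence.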
SNCA expr inh = Primary qHTS assay for inhibitors of alpha-synuclein gene (SNCA) expression | HEK-293 SNCA-luciferase knock-in, luminescence, 24 h | Potency, µM (titrated, usually from 57.2 µM), without a hit: at the highest dose activity change, negative = inhibition, most hits filed as inhibitors | AID 1671194, 2021 | 0.17% of 140,000 active;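 also: plate controls were DMSO cells for no effect and cell-free wells for full effect; nearly all actives have a fitted effect of over 45% in size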
hNpr1 antagonist = Natriuretic polypeptide receptor (hNpr1) antagonism - Primary qHTS. Atrial natriuretic peptide receptor 1 (Homo sapiens), P16066. HEK293 hNpr1 GloSensor cGMP, ANP-stimulated luminescence. Potency, µM (doses to about 46.3 µM), for the others: at the highest dose activity change, negative = inhibition, most hits filed as inhibitors. 1.6% of 76,000 active. AID 1347048, 2019; calls by dose curve; also: % is scaled to controls: 0 for no effect and ±100 for the full control effect; nearly all actives have a fitted effect of over 60% in size
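HEK293 cells stably expressing human Npr1 and cGMP GloSensor pGS-40F, loaded 2 h with 2% GloSensor reagent, given compound 30 min at room temperature. Luminescence read before and 20 min after 0.1 nM hNppA.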
HEK cytotox = Cytotoxic Profiling in HEK 293 Cell Line of Diverse Libraries Using Quantitative High-Throughput Screening; 6.6% of 94,000 active; Potency, µM (highest dose often 115 µM), inactives show at the top dose activity change, negative = cytotoxicity, hits mostly inhibitors; AID 1345083, 2018; HEK 293 viability, ATP luminescence (CellTiter-Glo), 48-72 h; also: % is scaled to controls: 0 for no effect and ±100 for the full control effect; nearly all actives have a fitted effect of over 60% in size
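Viability of HEK 293 cells, plated at 250 cells/well, was judged by cellular ATP after compound treatment for 48 or 72 hr. Luminescence was imaged 10 min after CellTiter-Glo addition at room temperature.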
NIH3T3 tox = Cytotoxic Profiling in NIH 3T3 Cell Line of Diverse Libraries Using Quantitative High-Throughput Screening | Potency, µM (highest dose often 96.7 µM), for the others: at the top dose activity change, negative = cytotoxicity, actives largely listed as inhibitors | 4.3% of 94,000 active | NIH 3T3 viability, CellTiter-Glo ATP luminescence, 48-72 h; also: % is scaled to controls: 0 for no effect and ±100 for the full control effect; nearly all actives have a fitted effect of over 55% in size
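Mouse fibroblast NIH 3T3 cells, 400 per well, received compound via pintool and were incubated for 48 or 72 hr prior to CellTiter-Glo ATP luminescence measurement.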
SNCA viab count = GF-AFC viability counterscreen for inhibitors of alpha-synuclein gene (SNCA) expression; HEK-293-SNCA-luc viability, GF-AFC fluorescence, 24 h; Potency, µM (top dose mostly 57.1 µM), for inactives: top-dose activity change, negative = cytotoxicity, most hits filed as cytotoxic; 0.12% of 150,000 active;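 also: 0% = DMSO-treated cells and -100% = medium-only wells without cells; nearly all actives have a fitted effect of over 30% in size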
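HEK-293-SNCA-luc cells (1500/well) plated 24 h, then exposed 24 h to a dilution series; GF-AFC added 30 min at 37C, fluorescence 405/540 nm; normalised to medium-only and DMSO wells, Hill fit.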
FLuc SDR no ATP = Firefly luciferase (FLuc-C-HiBiT) SDR gain of signal screen - without ATP. shares compounds with FLuc inh-1. 7.8% of 1,300 active. Potency, µM (highest dose often 32.7 µM), inactives show at the highest dose activation (signal gain), hits mostly activators. Purified FLuc-C-HiBiT, Nano-Glo HiBiT luminescence, no ATP. AID 1963318, 2024; also: nearly all actives have a fitted effect of over 55% in size
FLuc SDR ATP = Firefly luciferase (FLuc-C-HiBiT) SDR gain of signal screen - plus ATP | shares compounds with FLuc inh-1 | purified FLuc-C-HiBiT + ATP, HiBiT complementation luminescence | Potency, µM (highest dose often 32.7 µM), inactives show at the top dose activation (gain of signal), actives largely listed as activators | 8.7% of 1,300 active | AID 1963319, 2024;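 also: signal reports ligand binding via conformational change of the enzyme rather than luciferase catalysis; % of control where 0% means no effect; nearly all actives have a fitted effect of over 55% in size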
FLuc inh-2 = Firefly luciferase (FLuc-C-HiBiT) enzymatic inhibition screen - Functional assay; purified FLuc-C-HiBiT enzyme, luciferin luminescence; shares compounds with FLuc inh-1; 42% of 1,300 active; Potency, µM (highest dose often 32.7 µM), for inactives: at the highest dose activity change, negative = inhibition, hits mostly inhibitors; also: % is scaled to controls: 0 for no effect and ±100 for the full control effect; nearly all actives have a fitted effect of over 70% in size
* = called active by the depositor; [ ] = dose if it differs, or a comment. Unless noted, calls follow the shape of the dose curve; as a rule, active = well fitted curve in the direction sought with a large enough effect; inconclusive = small, poorly fitted or top-dose-only effect, or another doubt; inactive = no such curve, though single readings can be large; an effect the other way counts as inactive or inconclusive. Potency is read from the fitted curve at half-maximal effect.

`CC(C)Oc1cccc(-c2cccc(COc3ccc4c(cnn4CC[S+](C)(=O)[O-])c3)c2)c1` gave FLuc inh-1 6.31µM*, SNCA expr inh 54.5%, hNpr1 antagonist inconclusive, HEK cytotox 28.2µM*, NIH3T3 tox inconclusive, SNCA viab count -10.4%, FLuc SDR no ATP 13.4%, FLuc SDR ATP 11.6% and FLuc inh-2 inconclusive.
Screening CCOCC1(C)COc2ccc(C(=O)Nc3ccccc3)cc2N1 (configuration not stated) returned FLuc inh-1 10µM*, SNCA expr inh 56.7%[87.6 µM], hNpr1 antagonist -3.8%[70.6 µM], HEK cytotox inconclusive, NIH3T3 tox inconclusive, SNCA viab count -11.1%[87.6 µM], FLuc SDR no ATP 21.9%[49.3 µM], FLuc SDR ATP 13.1%[49.3 µM] and FLuc inh-2 inconclusive.
For CC(C)Cn1c(=O)c(C(=O)N2CCN(C(=O)c3ccc(Cl)cc3)CC2)nc2cccnc21 the results were SNCA expr inh 2.2%, HEK cytotox -1.0%, NIH3T3 tox -18.1% and SNCA viab count 7.0%.
For CSc1ccc(-c2ccc3c(c2)C(=O)N2CC[C@H](NC(=O)c4cccs4)[C@H]2C(=O)N3)cc1 the results were FLuc inh-1 6.31µM*, SNCA expr inh 184.8%, hNpr1 antagonist -14.6%, HEK cytotox -15.3%, NIH3T3 tox -20.1%, SNCA viab count -9.7%, FLuc SDR no ATP 17.5%, FLuc SDR ATP 11.6% and FLuc inh-2 inconclusive.
Screening O=C(O)CCn1ncc2cc(OCc3ccc(-c4cccc(CO)c4)cc3)ccc21 returned FLuc inh-1 20µM*, SNCA expr inh -4.7%[87.6 µM], hNpr1 antagonist -4.5%[70.6 µM], HEK cytotox -6.5%[172 µM], NIH3T3 tox inconclusive, SNCA viab count 3.8%[87.6 µM], FLuc SDR no ATP -0.2%[49.3 µM], FLuc SDR ATP 0.6%[49.3 µM] and FLuc inh-2 inconclusive.
COc1cccc(CNc2nc3ccccc3c3nc(-c4cccc(C)c4)nn23)c1 was read as SNCA expr inh 101.9%, SNCA viab count -3.0%, FLuc SDR no ATP 18.8%, FLuc SDR ATP 13.4% and FLuc inh-2 inconclusive.
`COc1ccc(Cl)cc1-c1ccc2c(c1)C(=O)N1CCN(C(=O)CC(C)(C)C)C[C@@H]1C(=O)N2` gave FLuc inh-1 inactive, SNCA expr inh 8.3%, hNpr1 antagonist 0.5%, HEK cytotox inconclusive, NIH3T3 tox -25.3% and SNCA viab count 1.3%.
`CC1(C)CC(C(=O)N2CCC3(CC2)C(=O)Nc2ccccc23)CCO1` (configuration not stated) gave FLuc inh-1 inactive, SNCA expr inh -4.0%, hNpr1 antagonist -0.3%, HEK cytotox -2.7%, NIH3T3 tox 5.0% and SNCA viab count 8.4%.
Cc1nsc(NC(=O)N2CCC(N)CC2)n1 was read as FLuc inh-1 inactive, SNCA expr inh 10.9%, hNpr1 antagonist 9.0%, HEK cytotox inactive, NIH3T3 tox inactive and SNCA viab count 2.6%.
`CC(C)(C)C(=O)NC1CCCN(c2ccnc3ccnn23)C1` (configuration not stated) gave SNCA expr inh 18.2%[87.6 µM], HEK cytotox -20.1%[172 µM], NIH3T3 tox -29.8%[138 µM] and SNCA viab count 5.2%[87.6 µM].
Fc1ccc2nc([C@H]3CCN(Cc4ccccc4F)C3)[nH]c2c1 was read as FLuc inh-1 3.16µM*, SNCA expr inh 34.3%[87.6 µM], hNpr1 antagonist inconclusive, HEK cytotox inconclusive, NIH3T3 tox 79.4µM*, SNCA viab count -13.7%[87.6 µM], FLuc SDR no ATP 27.4%[49.3 µM], FLuc SDR ATP 17.5%[49.3 µM] and FLuc inh-2 14.3µM*.
`CC(C)(C)C(=O)NCCc1noc(C2CC2)n1` gave FLuc inh-1 inactive, SNCA expr inh 10.1%, hNpr1 antagonist 0.3%, HEK cytotox -10.6%, NIH3T3 tox -17.8% and SNCA viab count 5.0%.
`COc1cccc(CNC(=O)Nc2nc(-c3ccncc3)cs2)c1` gave SNCA viab count -5.7%.
CC1CCC(NC(=O)C2CCN(C(=O)c3ncn4c3COC(c3ccccc3)C4)CC2)CC1 (configuration not stated) was read as FLuc inh-1 2.82µM*, SNCA expr inh 60.2%, hNpr1 antagonist 0.0%, HEK cytotox 3.6%, NIH3T3 tox inactive, SNCA viab count 2.8%, FLuc SDR no ATP 11.8%, FLuc SDR ATP 3.13µM* and FLuc inh-2 2.48µM*.
Cc1cnc(C(=O)N2CCC(n3nccc3NC(=O)CCOc3ccccc3)CC2)cn1 was read as FLuc inh-1 inconclusive, SNCA expr inh 19.7%, hNpr1 antagonist 4.6%, HEK cytotox -4.0%, NIH3T3 tox -23.9% and SNCA viab count 1.1%.
`Cc1noc(C)c1-c1cc2c(cc(-c3ccccc3)n2C)c(-c2cccnc2)n1` gave FLuc inh-1 inactive, SNCA expr inh -10.5%[87.6 µM], hNpr1 antagonist -23.9%[70.6 µM], HEK cytotox inconclusive, NIH3T3 tox inconclusive and SNCA viab count -19.3%[87.6 µM].
`O=C1Nc2ccccc2CC12CCN2Cc1ccsc1` (configuration not stated) gave FLuc inh-1 inactive, SNCA expr inh inconclusive, hNpr1 antagonist -2.0%[70.6 µM], HEK cytotox -13.0%[172 µM], NIH3T3 tox -20.8%[138 µM] and SNCA viab count 1.4%[87.6 µM].

Screens (PubChem BioAssay)
